# ELG1 genotoxic = inducers of genotoxicity in HEK293T ELG1-luciferase cells; 330,000 tested, 1.3% active; Potency, µM (series often up to 46 µM), without a hit: at the highest dose activity change, positive = activation, actives largely listed as activators; HEK293T ELG1-luciferase reporter, luminescence, 16 h; note: % of control where 0% means no effect; nearly all actives have a fitted effect of over 60% in size
#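 Genotoxicity was scored as increased ELG1-luciferase reporter signal, measured by ONE-Glo luminescence (30 min, room temperature). Compound or vehicle exposure of the HEK293T reporter cells lasted 16 hr at 37°C.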
# ELG1 DNA repair = blocks ELG1-dependent DNA repair in HEK293T cells. HEK293T ELG1-luciferase reporter, luminescence, 16 h; DNA damage induced by 5-fluorouridine. Potency, µM (series often up to 46.1 µM), without a hit: at the highest dose activity change, negative = inhibition, actives largely listed as inhibitors. 330,000 tested, 2.3% active; note: % is set by controls: 0 for no effect and ±100 for the full control effect; nearly all actives have a fitted effect of over 55% in size
#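 Cells (2,000 per well) received 5-fluorouridine plus test compound or DMSO and were incubated 16 hr at 37 °C, 5% CO2. Luciferase activity was read by luminescence 30 min after ONE-Glo addition; signal suppression marked inhibition of damage-induced ELG1 function.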
# FLuc counter = counter-screen for miR-21 project: firefly luciferase inhibitors or activators. Potency, µM (highest dose often 57.5 µM), inactives show at the top dose activity change, negative = inhibition, most hits filed as inhibitors. 360,000 tested, 6.9% active. purified FLuc, Km substrates, luminescence inhibition. P08659;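 note: plate controls were vehicle for no effect and reference inhibitor for full effect; nearly all actives have a fitted effect of over 55% in size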
# Target sequence (P08659 whole entry, looked up): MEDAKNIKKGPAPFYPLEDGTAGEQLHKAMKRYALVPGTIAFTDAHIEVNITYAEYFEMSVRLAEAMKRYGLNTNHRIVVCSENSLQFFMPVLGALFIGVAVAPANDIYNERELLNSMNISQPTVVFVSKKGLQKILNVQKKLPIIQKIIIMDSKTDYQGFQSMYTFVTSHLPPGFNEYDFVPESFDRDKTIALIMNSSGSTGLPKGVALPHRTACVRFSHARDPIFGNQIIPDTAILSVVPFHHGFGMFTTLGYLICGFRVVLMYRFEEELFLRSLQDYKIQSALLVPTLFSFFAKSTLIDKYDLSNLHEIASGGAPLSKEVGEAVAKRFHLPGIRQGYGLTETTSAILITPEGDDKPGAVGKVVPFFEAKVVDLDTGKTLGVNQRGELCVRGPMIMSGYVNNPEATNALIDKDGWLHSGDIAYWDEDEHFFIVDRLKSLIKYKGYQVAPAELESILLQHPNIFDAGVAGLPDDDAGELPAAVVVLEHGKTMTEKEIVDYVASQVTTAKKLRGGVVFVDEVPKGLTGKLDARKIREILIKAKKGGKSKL
#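 Purified P. pyralis luciferase (10nM final) with 10uM D-luciferin and 10uM ATP (Km levels) in 50mM Tris acetate pH 7.5, 10mM Mg acetate, 0.01% Tween-20, 0.05% BSA; qHTS 6-point titration, ~60 µM downward; luminescence read.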
# NPC1 promoter act = activators of NPC1 promoter | Huh7 NPC1 promoter luciferase reporter, 24 h | 320,000 tested, 2.4% active | Potency, µM (titrated, usually from 9.22 µM), for the others: top-dose activation, hits mostly activators; note: % of control where 0% means no effect; nearly all actives have a fitted effect of over 60% in size
#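 Luciferase expression driven by the NPC1 promoter was measured in stably transfected Huh7 cells after a 24 h compound incubation, using a luciferase reagent and a luminescence read.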
# Rab9 prom act = Rab9 promoter activation; Huh7 Rab9 promoter-luciferase reporter, luminescence, 24 h; AID 485297; 320,000 tested, 2.8% active; Potency, µM (doses to about 9.22 µM), without a hit: top-dose activation, negative = inhibition, actives largely listed as activators; note: % of control where 0% means no effect; nearly all actives have a fitted effect of over 60% in size
#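 Using Huh7 cells stably transfected with Rab9 promoter–luciferase, compounds were incubated 24 h at 37 °C, 5% CO2; luciferase luminescence was read 10 min after reagent addition.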
# SMN2 splice enh = enhancers of SMN2 splice variant expression; AID 1458; HEK293 SMN2-luciferase splicing reporter, luminescence, 30-36 h; Potency, µM (top dose mostly 46.1 µM), without a hit: at the highest dose activity change, positive = activation, usual class: activators; 210,000 tested, 2.8% active; note: % of control where 0% means no effect; nearly all actives have a fitted effect of over 55% in size
#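 HEK293 cells carry an SMN2 […]–luciferase reporter in which exon 7 inclusion puts luciferase in frame. Cells were plated 10-12 h before compound addition, then incubated 30-36 h at 37C. ONE-Glo luminescence was read; sodium butyrate at 4.5 mM final served as control.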
# * hit, by the source's call; ? = inconclusive; / = no result given; [ ] = another dose, or the depositor's remark. Shown are actives, neighbours in structure and some others; about 9.3% of the full set was active somewhere. Calls come from the whole dose curve; as a rule, active = well fitted curve in the direction sought with a large enough effect; inconclusive = small, poorly fitted or top-dose-only effect, or another doubt; inactive = no such curve, though single readings can be large; an effect the other way counts as inactive or inconclusive. Potency is the fitted concentration of half-maximal effect.
SMILES,ELG1 genotoxic,ELG1 DNA repair,FLuc counter,NPC1 promoter act,Rab9 prom act,SMN2 splice enh
O=C(NCCCNc1ccc(C(F)(F)F)cc1[N+](=O)[O-])c1cc(F)c(F)cc1Cl,-4.4%,?,-7.5%,-2.7%,-7.7%,-29.4%
COc1ccc(C(CC(=O)Nc2nccs2)n2cccc2)cc1 (configuration not stated),12.4%,?,6.01µM*,2.82µM*,3.16µM*,10µM*
CCN1C(=O)c2cccc3c(S(=O)(=O)Nc4nc(C)cs4)ccc1c23,?,?,1.3%,-1.4%,-2.1%,12.6µM*
CC(=O)c1ccc(NC(=O)c2nc3ccccc3n(C)c2=O)cc1,/,/,4.78µM*,/,/,/
c1ccc(COc2ccc(OCCCn3cncn3)cc2)cc1,4.11µM*,?,4.26µM*,1.58µM*,2.51µM*,10µM*
O=C(Nc1nc(=O)c2ccccc2s1)c1ccccc1,7.31µM*,?,4.26µM*,-0.1%,20.5%,42.8%
COc1cccc(NC(=O)CN(C)C(=O)c2ccc(-c3ccc(Cl)cc3)o2)c1,13.0%,-15.1%,?,10.5%,4.5%,/
C/C(CC(=O)Nc1ccc2c(c1)OCCO2)=N\NC(=O)COc1ccc(C)cc1Br,-1.0%,0.0%,?,-7.1%,-5.3%,/
CC1=CC(=C2C(=O)c3ccccc3C2=O)C=C(C)N1C,?,?,12µM*,2.51µM*,2.51µM*,7.3%
Cc1ccc(CCNC(=O)CCCn2c(=O)c3ccccc3n(Cc3ccccc3C#N)c2=O)cc1,/,/,-2.0%,/,/,-12.8%
O=C(COC(=O)c1cc(=O)[nH]c2ccccc12)c1cccs1,-1.9%,3.0%,12µM*,-1.8%,-7.0%,/
COc1ccccc1-n1c(SCC(=O)Nc2ccc(NC(C)=O)cc2)nc2c([nH]c3ccccc32)c1=O,9.3%,10.3µM*,-10.8%,-1.1%,1.2%,/
NCCCNc1nc(N)c([N+](=O)[O-])c(NC2CCCCC2)n1,-2.5%,?,-1.5%,-45.5%,-49.1%,/
CCOC(=O)c1ccc(NC(=S)N2CCN(C(=O)C3CCCO3)CC2)cc1 (configuration not stated),-0.2%,-15.7%,-2.4%,-5.6%,8.1%,/
CC1CCN(C(=O)COC(=O)c2ccccc2C(=O)c2ccccc2)CC1,0.1%,2.8%,/,/,/,/
O=C(O)/C=C/c1cn(-c2ccccc2)nc1-c1cccc([N+](=O)[O-])c1,3.3%,16.6%,?,-1.5%,-10.0%,/
CNC(=O)c1csc(-c2ccc(Cl)cc2)n1,?,?,?,10.5%,?,23.9%
O=C(Oc1ccc([N+](=O)[O-])cc1)c1cc(-c2ccccc2)nc2ccccc12,-1.5%,0.0%,-4.4%,-2.8%,2.7%,-0.9%
COc1ccc(C(=O)Nc2cccc(C)c2)cc1,?,?,3.38µM*,1.26µM*,1.26µM*,11.2µM*
COC(=O)c1ccc(NC(=O)Cc2ccc(C)cc2)cc1,0.7%,12.6%,0.2%,5.5%,3.5%,-11.4%
CC(=O)Oc1ccc2nc(-c3ccco3)oc(=O)c2c1,-3.3%,-4.8%,12µM*,-3.0%,-0.3%,/
COc1ccc(CC(=O)NCCc2ccc(Cl)cc2Cl)cc1,-1.8%,-14.8%,-13.3%,-4.9%,0.5%,-6.3%
O=C(COc1ccc(Cl)cc1)NCc1nnc(SCC(=O)N2CCCCCC2)o1,19.6%,-8.9%,2.4%,-2.9%,-0.7%,-34.5%
COc1ccc(NC(=O)c2ccc3c(c2)C(=O)N(CC2CCCO2)C3=O)cc1 (configuration not stated),-1.1%,0.8%,?,-6.9%,-4.9%,/
O=C(NC1CCCC1)c1cc2cc(Br)ccc2o1,?,?,10.7µM*,3.16µM*,2.82µM*,/
SMILES,ELG1 genotoxic,ELG1 DNA repair,FLuc counter,NPC1 promoter act,Rab9 prom act,SMN2 splice enh
CC(C)(C)C(=O)O/N=C(\N)c1ccc(Br)cc1,0.4%,12.1%,21.3µM*,1.2%,-5.5%,/
CC(=O)O/N=C(\N)c1ccc(-c2csnn2)cc1,?,?,?,16.7%,25.9%,/
CCCCNC1=CC(=O)C(=O)c2ccccc21,4.1%,8.7%,?,5.6%,11.2%,/
COc1ccc(S(=O)(=O)Nc2cc3c(cc2NCc2ccccc2)n(C)c(=O)n3C)cc1OC,/,/,?,/,/,3.55µM*
CC1CCCCC1NCC(=O)NCc1ccc(F)cc1 (configuration not stated),-0.6%,-12.0%,3.4%,-3.5%,-0.1%,-7.5%
O=C(CSc1nc2ccccc2n1Cc1cccc(F)c1)NCc1ccccc1,/,/,-18.0%,/,/,/
Cc1ccccc1CSc1cn(CC(=O)N2CCCCC2)c2ccccc12,/,/,-18.7%,/,/,/
COc1ccc2cc(CN(CC3CCCO3)C(=S)Nc3ccccc3)c(=O)[nH]c2c1 (configuration not stated),-9.0%,8.2µM*,-4.9%,-24.4%,-32.8%,/
COc1ccc2c(=O)c(-c3nc(C)cs3)coc2c1,?,?,0.757µM*,0.631µM*,1.26µM*,4.47µM*
O=[N+]([O-])c1ccc(N2CCN(C(=S)NCc3ccc(Cl)cc3)CC2)cc1,-5.8%,14.6µM*,0.4%,1.3%,-1.7%,/
O=C(CSc1nnc(-c2ccccn2)o1)Nc1cccc(Cl)c1,6.4%,?,/,?,2.24µM*,/
NNC(=O)c1cc(-c2ccccc2)sc1N,-0.2%,-2.0%,?,2.2%,29.0%,/
COc1ccc(-c2nc(-c3ccncc3)no2)c(OC)c1,2.91µM*,?,0.953µM*,?,0.708µM*,/
O=C(/C=C/c1c(F)cccc1Cl)N1CCc2ccccc2C1,8.4%,?,16.9µM*,21.0%,18.4%,/
CC(=O)Nc1nc(=O)c2ccccc2s1,-0.2%,?,-0.6%,1.0%,3.5%,17.9%
CCOc1ccc(Nc2nc(N)c3ccccc3n2)cc1,0.58µM*,?,0.426µM*,0.891µM*,0.708µM*,/
CSCCOC(=O)COc1ccc(/C=N/NC(=O)c2nn(C)cc2Cl)cc1,3.3%,?,13.5µM*,-4.8%,-7.2%,-21.7%
Cc1ccc(-c2nc3cc(NC(=O)c4cc5ccccc5o4)ccc3o2)cc1Cl,/,/,5.9%,/,/,-4.1%
CCOc1ccc(Nc2c3ccccc3nc3ccccc23)cc1,-7.4%,5.8µM*,-8.1%,-22.8%,-25.3%,/
Cc1csc(NC(=O)c2cc(C)oc2C)n1,12.4%,?,21.3µM*,?,?,58.0%
COc1ccccc1NC(=O)N1CCN(c2cc(-c3ccccc3)nc3ncnn23)CC1,-13.7%,13µM*,2.1%,-4.0%,-14.7%,-36.8%
O=C(N/N=C\c1cccnc1)c1ccc(Cl)s1,?,?,13.5µM*,0.6%,16.3%,/
